Test results published in PubChem BioAssay (NCATS).
Records with an inconclusive call do not appear. Active and inactive are the calls of the source. Calls come from the whole dose curve; as a rule, active = well fitted curve in the direction sought with a large enough effect; inconclusive = small, poorly fitted or top-dose-only effect, or another doubt; inactive = no such curve, though single readings can be large; an effect the other way counts as inactive or inconclusive.

Key:
[1] = S16 Schwann cell viability assay (CellTiter-Glo assay) (AID 624031); settings: S16 rat Schwann cells viability, 24 h; series mostly up to 57.5 µM;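 note: native untransfected S16 rat Schwann cells; nearly all actives have a fitted effect of over 70% in size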
Summary of the method: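 Counter-screen for cytotoxicity: parental S16 rat Schwann cells lacking the PMP22 reporters, treated 24 h with compound, viability from cellular ATP by CellTiter-Glo luminescence, normalized to DMSO (0%) and no-cell wells.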

3D7 = test: qHTS profiling for inhibitors of Plasmodium falciparum proliferation (AID 504749); note: nearly all actives have a fitted effect of over 60% in size; note: potency is the fitted concentration of half-maximal effect; settings: P. falciparum in erythrocytes, SYBR Green DNA, 72 h; series mostly up to 28.7 µM
Summary of the method: (§1)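 P. falciparum-infected erythrocytes (0.3% parasitemia, 2.5% hematocrit final) were exposed to compounds for 72 h at 37 C in 5% CO2, then lysed with SYBR Green buffer overnight at room temperature; parasite DNA fluorescence was normalized to artemisinin and DMSO controls.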

AS120 = test: as above; settings: P. falciparum in erythrocytes, SYBR Green DNA, 72 h; series mostly up to 28.7 µM
Summary of the method: as §1

C2A = test: as above; settings: P. falciparum in erythrocytes, SYBR Green DNA, 72 h; series mostly up to 28.7 µM
Summary of the method: as §1

CP203 = test: as above; settings: P. falciparum in erythrocytes, SYBR Green DNA, 72 h; series mostly up to 28.7 µM
Summary of the method: as §1

CP211 = test: as above; settings: P. falciparum in erythrocytes, SYBR Green DNA, 72 h; series mostly up to 28.7 µM
Summary of the method: as §1

CP237 = test: as above; settings: P. falciparum in erythrocytes, SYBR Green DNA, 72 h; series mostly up to 28.7 µM
Summary of the method: as §1

CP247 = test: as above; settings: P. falciparum in erythrocytes, SYBR Green DNA, 72 h; series mostly up to 28.7 µM
Summary of the method: as §1

CP265 = test: as above; settings: P. falciparum in erythrocytes, SYBR Green DNA, 72 h; series mostly up to 28.7 µM
Summary of the method: as §1

CP268 = test: as above; settings: P. falciparum in erythrocytes, SYBR Green DNA, 72 h; series mostly up to 28.7 µM
Summary of the method: as §1

CP269 = test: as above; settings: P. falciparum in erythrocytes, SYBR Green DNA, 72 h; series mostly up to 28.7 µM
Summary of the method: as §1

CP286 = test: as above; settings: P. falciparum in erythrocytes, SYBR Green DNA, 72 h; series mostly up to 28.7 µM
Summary of the method: as §1

CP305 = test: as above; settings: P. falciparum in erythrocytes, SYBR Green DNA, 72 h; series mostly up to 28.7 µM
Summary of the method: as §1

CP315 = test: as above; settings: P. falciparum in erythrocytes, SYBR Green DNA, 72 h; series mostly up to 28.7 µM
Summary of the method: as §1

CP325 = test: as above; settings: P. falciparum in erythrocytes, SYBR Green DNA, 72 h; series mostly up to 28.7 µM
Summary of the method: as §1

ECU = test: as above; settings: P. falciparum in erythrocytes, SYBR Green DNA, 72 h; series mostly up to 28.7 µM
Summary of the method: as §1

HB3 = test: as above; settings: P. falciparum in erythrocytes, SYBR Green DNA, 72 h; series mostly up to 28.7 µM
Summary of the method: as §1

JCK = test: as above; settings: P. falciparum in erythrocytes, SYBR Green DNA, 72 h; series mostly up to 28.7 µM
Summary of the method: as §1

N140 = test: as above; settings: P. falciparum in erythrocytes, SYBR Green DNA, 72 h; series mostly up to 28.7 µM
Summary of the method: as §1

PAD = test: as above; settings: P. falciparum in erythrocytes, SYBR Green DNA, 72 h; series mostly up to 28.7 µM
Summary of the method: as §1

Measured: Potency

OCCOC[C@H]1O[C@H](OCCO)[C@H](OCCO)[C@@H](OCCO)[C@@H]1OCCO (tested in a mixture with another compound)
inactive: all assays above

C#C[C@@]1(O)CC[C@@H]2[C@H]3CCC4=C/C(=N\O)CC[C@H]4[C@@H]3CC[C@]21CC
inactive: all assays above

COc1cc2c(cc1O)CCN[C@@]21CS[C@H]2c3c(OC(C)=O)c(C)c4c(c3C(COC1=O)N1C2C2c3c(cc(C)c(OC)c3O)CC([C@@H]1O)N2C)OCO4 (stereo partly drawn)
active: 3D7 0.3 nM | AS120 0.9 nM | C2A 2.8 nM | CP203 0.4 nM | CP211 0.5 nM | CP237 0.9 nM | CP247 1.1 nM | CP265 4.5 nM | CP268 0.5 nM | CP269 0.5 nM | CP286 0.3 nM | CP305 0.5 nM | CP315 1.5 nM | CP325 0.5 nM | ECU 0.8 nM | HB3 0.3 nM | N140 1 nM
inactive: [1]

Nc1ncn(C2C[C@H](O)[C@@H](CO)O2)c(=O)n1 (stereo partly drawn)
inactive: all assays above

C=C[C@H]1CN2CCC1C[C@H]2[C@H](O)c1ccnc2ccc(OC)cc12 (stereo partly drawn)
active: 3D7 178 nM | AS120 1410 nM | C2A 1120 nM | CP203 1690 nM | CP211 1350 nM | CP237 1260 nM | CP247 1260 nM | CP265 562 nM | CP268 1510 nM | CP269 1510 nM | CP286 1000 nM | CP305 1350 nM | CP315 1690 nM | CP325 1200 nM | ECU 251 nM | HB3 794 nM | JCK 10000 nM | N140 631 nM | PAD 891 nM
inactive: [1]

CCN(CC)C(=O)[C@@]1(c2ccccc2)C[C@@H]1CN
inactive: all assays above

CC1=C[C@@H](O)CC(C)(C)[C@@H]1/C=C/C(C)=C/C=C/C(C)=C/C=C/C=C(C)/C=C/C=C(C)/C=C/C1=C(C)C[C@H](O)CC1(C)C
inactive: [1] | CP203 | CP211 | CP268 | CP269 | CP286 | CP305 | CP315 | CP325
active: 3D7 10000 nM | HB3 11200 nM | N140 11200 nM

CO/N=C(/C(=O)N[C@@H]1C(=O)N2C(C(=O)O)=C(CSc3nc(C)c(CC(=O)O)s3)CS[C@H]12)c1csc(N)n1
inactive: all assays above

CC1=C(C/C=C(\C)CCCC(C)CCCC(C)CCCC(C)C)C(=O)c2ccccc2C1=O (stereo not drawn)
active: 3D7 8910 nM | HB3 11200 nM | PAD 7940 nM
not listed: AS120 | CP237 | CP265 | CP286 | N140
inactive: all other assays above

C[n+]1c2cc(N)ccc2cc2ccc(N)cc21
active: 3D7 398 nM | AS120 1000 nM | C2A 1000 nM | CP203 1070 nM | CP211 953 nM | CP237 282 nM | CP247 1120 nM | CP265 1260 nM | CP268 757 nM | CP269 953 nM | CP286 178 nM | CP305 757 nM | CP315 2130 nM | CP325 953 nM | ECU 1260 nM | HB3 447 nM | JCK 794 nM | N140 631 nM | PAD 1000 nM
inactive: [1]

O=c1ccn(C2OC(COP(=O)(O)OC3C(CO)OC(n4ccc(=O)[nH]c4=O)C3O)C(O)C2O)c(=O)[nH]1 (stereo not drawn)
inactive: all assays above

CN[C@H](C)CCC=C(C)C
inactive: [1]
active: 3D7 316 nM | AS120 224 nM | C2A 631 nM | CP203 601 nM | CP211 953 nM | CP237 199 nM | CP247 398 nM | CP265 398 nM | CP268 1510 nM | CP269 478 nM | CP286 398 nM | CP305 1690 nM | CP315 849 nM | CP325 757 nM | ECU 224 nM | HB3 199 nM | JCK 355 nM | N140 112 nM | PAD 178 nM

C[C@]12CC[C@@H]3c4ccc(O)cc4CC[C@H]3[C@@H]1C[C@H](O)C2O (stereo partly drawn)
inactive: all assays above

CCN(CC)C(=O)Nc1ccc(OC[C@H](O)CNC(C)(C)C)c(C(C)=O)c1
inactive: all assays above

CC1(Cn2ccnn2)[C@H](C(=O)O)N2C(=O)C[C@H]2S1(=O)=O (stereo partly drawn)
inactive: all assays above

CC[C@@]1(O)CC2CN(CCc3c([nH]c4ccccc34)[C@](C(=O)OC)(c3cc4c(cc3OC)N(C)C3[C@@](O)(C(=O)OC)C(OC(C)=O)[C@]5(CC)C=CCN6CC[C@@]43C65)C2)C1 (stereo partly drawn)
inactive: [1]
active: 3D7 2000 nM | AS120 2820 nM | C2A 2820 nM | CP203 3010 nM | CP211 2690 nM | CP237 794 nM | CP247 1120 nM | CP265 2240 nM | CP269 3010 nM | CP286 794 nM | CP305 3790 nM | CP315 3380 nM | ECU 2510 nM | JCK 6310 nM | N140 3550 nM | PAD 2240 nM

OCC1O[C@H](O[C@H]2C(O)C(O)C(O)O[C@@H]2CO)C(O)C(O)C1O (stereo partly drawn)
inactive: all assays above

CCC(=O)O[C@]1(C(=O)CCl)[C@@H](C)CC2C3C[C@H](F)C4=CC(=O)C=CC4(C)[C@@]3(F)C(O)CC21C (stereo partly drawn)
active: 3D7 11200 nM | AS120 7940 nM | C2A 12600 nM | CP211 9530 nM | CP237 3550 nM | CP247 12600 nM | CP265 8910 nM | CP268 12000 nM | CP269 12000 nM | CP286 10000 nM | CP305 12000 nM | CP325 16900 nM | ECU 3550 nM | HB3 12600 nM | N140 6310 nM | PAD 3980 nM
